Only some compounds are listed: those with a hit (about 1.1% of all), similar ones and a draw of the others.
HDAC3 inh: HDAC3 deacetylase inhibitors, primary screen, biochemical, fluorescence, cell-free homogeneous | 320,000 tested, 0.15% active | Histone deacetylase 3 (Homo sapiens), O15379 | recombinant HDAC3, fluorogenic peptide/trypsin coupled | inhibition, % at 8.3 µM; in the data active = inhibition above about 26%, passing the limit was not always enough; inconclusive = no clear call, values can overlap the other calls
Target sequence (O15379 whole entry, looked up): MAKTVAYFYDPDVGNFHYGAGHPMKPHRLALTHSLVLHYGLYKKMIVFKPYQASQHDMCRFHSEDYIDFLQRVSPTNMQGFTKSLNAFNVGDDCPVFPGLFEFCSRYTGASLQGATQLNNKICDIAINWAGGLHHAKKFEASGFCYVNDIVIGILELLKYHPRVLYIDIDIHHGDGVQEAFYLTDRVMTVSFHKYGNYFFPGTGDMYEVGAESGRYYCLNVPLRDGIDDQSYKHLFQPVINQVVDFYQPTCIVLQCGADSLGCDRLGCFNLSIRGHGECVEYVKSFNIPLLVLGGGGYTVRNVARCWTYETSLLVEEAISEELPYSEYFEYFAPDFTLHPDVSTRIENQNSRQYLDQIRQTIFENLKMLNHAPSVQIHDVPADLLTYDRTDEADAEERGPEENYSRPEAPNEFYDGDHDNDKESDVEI
Casp6 inh: human caspase-6 inhibitors, primary screen, biochemical, VEID-R110 fluorescence, single point, set 2. P55212. purified caspase-6, Z-VEID-R110 cleavage fluorescence. inhibition, % at 12.5 µM. 350,000 tested, 0.53% active. AID 686996, 2013;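 active = mean inhibition across replicates at least about 35%, with every replicate also reaching that limit, limit read from the data; inconclusive = only one of the two criteria met; inactive = neither criterion met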;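 note: 0% = median of neutral control wells and 100% = no fluorescence left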
LANA DNA inh: inhibitors of KSHV C-LANA binding to DNA, primary screen, biochemical, fluorescence polarization, FAM-LBS DNA, MBP-C-LANA, single point; inhibition, % at 9 µM; Kaposi's sarcoma herpesvirus LANA C-terminal domain (residues 932-1162) DNA binding; 340,000 tested, 0.078% active;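 active = highest replicate inhibition at or above 60% at 9 µM, even if other replicates fall short; inactive = all replicates below 60% inhibition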;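 note: 0% = neutral control wells and 100% = 4 µM acridine orange control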
N-glyco inh: increase of ERlucT glycosylation luciferase signal, primary screen, N-linked glycosylation inhibitor project, D54 ERlucT cells, luminescence, set 2; D54 ERlucT glycosylation luciferase reporter, 24 h; percent of 100 nM tunicamycin response; reporter increase, % at 12.5 µM; 360,000 tested, 0.23% active; AID 588692, 2011;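 active = mean luciferase reporter signal, scaled so untreated is 0 and the glycosylation-blocking control 100, at or above a set limit in every replicate; inconclusive = mean reaches the limit but not every replicate does; inactive = mean below the limit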;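 note: luciferase carries N-glycosylation sites so blocking glycosylation raises the light; 0% = median of neutral control wells and 100% = median of 100 nM tunicamycin wells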
NSD2 HMT inh: NSD2 histone methyltransferase inhibitors, primary screen, biochemical, AlphaScreen, single concentration, set 2; Histone-lysine N-methyltransferase NSD2 (Homo sapiens), O96028; NSD2 peptide methylation, 120 min; inhibition, % at 12.5 µM; 310,000 tested, 0.54% active; AID 743445, 2014; in the data active = inhibition above about 50%
Keap1 Nrf2 FP: Keap1-Nrf2 protein-protein interaction inhibitors, primary screen, biochemical, fluorescence polarization, single point; Keap1 Kelch-Nrf2 peptide fluorescence polarization, 1536-well; 340,000 tested, 0.15% active; inhibition, % at 9.4 µM; Kelch-like ECH-associated protein 1 (Homo sapiens), Q14145; in the data active = inhibition above about 12%; inconclusive = no clear call, values can overlap the other calls; inactive = below about 7.3%;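 note: human Keap1 Kelch domain with fluorescein labeled Nrf2 9mer peptide probe; 0% = neutral control wells and 100% = peptide positive control; higher means more block of Keap1 binding to Nrf2 peptide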
AlphaScreen art: AlphaScreen signal interference with preloaded methylated product, dose response, artefact control for NSD2 inhibitor project, biochemical, cherry-picked samples; shares compounds with NSD2 HMT inh; AlphaScreen artifact counterscreen, preloaded methylated H4 peptide; AC35, µM (top dose mostly 10 µM), inactives show top-dose activity change, negative = signal loss; 1,500 tested, 9.4% active; AID 1053174, 2014; call rule not given here
* = called active by the depositor; ? = inconclusive; . = not tested or not shown.

SMILES	HDAC3 inh	Casp6 inh	LANA DNA inh	N-glyco inh	NSD2 HMT inh	Keap1 Nrf2 FP	AlphaScreen art
CC(=O)N(C)c1ccc(N=Nc2c(C)[nH]n(C(N)=S)c2=O)cc1	7	1	1	-13	80*	-4	-6%
CC(C)c1ccc(S(=O)(=O)N2CCN(CC(=O)Nc3ccc(Cl)cc3F)CC2)cc1	?	-3	-1	-5	120*	-4	-5%
COC(=O)c1c(SCC(=O)Nc2ccc(C)c(C)c2)nc(=O)[nH]c1C	-2	-1	2	3	116*	4	-3%
NC1=C(Br)C(=O)c2ncccc2C1=O	.	100*	0	-20	101*	0	5%
NC(=O)C1Cc2ccccc2CN1S(=O)(=O)c1ccc(Cl)s1 (stereo unspecified)	1	1	0	0	89*	-4	-3%
O=C(Cc1ccccc1)NNc1c2ccccc2nc2ccccc12	3	.	-1	0	2	-4	.
CCOc1ccc(NC(=S)Nc2ccc3nsnc3c2)cc1	11	.	-1	4	136*	-6	2%
CO[C@H]1CN(C)C(=O)c2ccc(NC(=O)c3cccc(Oc4ccccc4)c3)cc2OC[C@H](C)NC[C@@H]1C	.	1	.	.	.	.	.
Cc1ccc(C(=O)NC(=S)c2c(C)cc3ccccn23)cc1	.	-2	.	-1	92*	.	6.4µM*
Cc1ccc(S(=O)(=O)Nc2ccc3c(c2)CC(=O)N([C@H](C)CO)C[C@@H](C)[C@H](CN(C)Cc2ccc4c(c2)OCO4)O3)cc1	.	0	.	.	.	.	.
O=C(NNC(=O)c1cccs1)c1ccc(Cl)c([N+](=O)[O-])c1	1	1	0	1	54*	1	-6%
CCN1CCN(Cc2nc(N)nc(Nc3ccc(C)c(C)c3)n2)CC1	0	.	0	0	95*	2	4%
O=C([C@H]1[C@H](CO)[C@H]2Cn3c(cccc3=O)[C@@H]1N2)N1CCc2ccccc2C1	.	-2	.	.	.	.	.
CN(Cc1ccco1)c1ncnc2ccc(-c3ccccc3Cl)cc12	13	1	1	-6	.	-2	.
CC(=C\c1ccco1)/C=C1/SC(=S)N(CC(=O)O)C1=O	-1	30	1	1	9	-13	.
Nc1nonc1-c1nc2ccccc2n1CC(=O)N/N=C/c1ccc(-c2ccccc2C(=O)O)o1	7	60*	7	5	63*	-4	-2%
Nc1ccc(N2CCN(c3ccc(F)cc3)CC2)cc1	0	-5	-1	0	2	-2	.
O=C(CSc1nnc(-c2ccccc2)n1Cc1ccco1)Nc1ccc(OCc2ccccc2)cc1	.	.	.	.	-1	.	.
COc1ccc(C)c2sc(N(CCCN(C)C)C(=O)c3ccc(S(=O)(=O)N4CCc5ccccc5C4)cc3)nc12	4	7	1	-12	1	3	.
CN(C)CCCNC(=O)C[C@H]1CC[C@@H](NC(=O)c2ccccc2F)[C@H](CO)O1	.	0	.	.	.	.	.
O=C(NCCCN1CCCC1=O)Nc1ccc(Cl)cc1Cl	5	1	2	1	50*	1	0%
CCN(CC)CCCNc1ncnc2scc(-c3ccc(F)cc3)c12	-3	-2	-2	0	63*	-1	-3%
COc1cccc(C2c3c(oc4ccccc4c3=O)C(=O)N2CCCN(C)C)c1OC (stereo unspecified)	8	.	1	0	60*	4	0%
CCCCCCNc1c([N+](=O)[O-])cc(C)cc1[N+](=O)[O-]	3	.	0	-2	53*	-1	9.9µM*
CO[C@@H]1CN(C)C(=O)c2ccc(NC(=O)c3ccccc3F)cc2OC[C@H](C)N(CC2CC2)C[C@H]1C	.	-3	.	.	.	.	.
SMILES	HDAC3 inh	Casp6 inh	LANA DNA inh	N-glyco inh	NSD2 HMT inh	Keap1 Nrf2 FP	AlphaScreen art
CCOC(=O)c1cccc(P(C)(C)=O)c1	-4	2	0	2	79*	-4	2%
CCOC(=O)Cc1cc(=O)n(-c2nc3ccccc3s2)[nH]1	8	.	4	1	5	0	.
C[C@H]1CN([C@@H](C)CO)C(=O)Cc2cc(NS(=O)(=O)c3cn(C)cn3)ccc2O[C@@H]1CN(C)Cc1ccc(C(=O)Nc2ccccc2N)cc1	.	0	.	.	.	.	.
Cc1ccc(S(=O)(=O)/N=C2/NC(=O)/C(=C\c3cc(Br)cc(Br)c3O)S2)cc1	11	.	-16	3	109*	-74	-4%
Cc1ccc(S(=O)(=O)N2CCCC(N3CCOCC3)C2)cc1Cl (stereo unspecified)	-1	-1	0	-2	53*	-1	1%
O=C(NC1CCCC1)[C@H]1[C@H](CO)[C@H]2Cn3c(ccc(-c4ccc(F)cc4)c3=O)[C@@H]1N2Cc1cocn1	.	0	.	.	.	.	.
Cc1ccc(Cn2c(SCC(=O)NCC3CCCO3)nc3c2c(=O)n(C)c(=O)n3C)cc1 (stereo unspecified)	0	6	8	-1	51*	-2	2%
C[C@H](CO)N1C[C@H](C)[C@@H](CN(C)S(C)(=O)=O)Oc2ccc(NS(=O)(=O)c3cccs3)cc2CC1=O	.	-1	.	.	.	.	.
Cc1c(C)c2cc(Cl)c(O)c(CN(C)C)c2oc1=O	-425	.	0	0	119*	0	-2%
CNC(=O)COC(=O)/C=C/c1ccco1	10	0	2	1	4	-4	.
O=C(CN(C(=O)c1csnn1)c1cccc2ccccc12)NCc1ccccc1	4	-1	-1	0	96*	-2	1%
CCCc1cc(Nc2ccccc2C)n2ncnc2n1	0	0	-2	4	57*	-4	-1%
CO[C@@H]1CC[C@H]2CCOc3c(C#N)cccc3C(=O)N(C)[C@@H](C)C(=O)N(C)C[C@H]1O2	.	-1	.	.	.	.	.
COC(=O)CCc1c(C)c(C(=O)c2ccc(F)cc2)c2ccccn12	0	0	1	-1	-1	0	.
CCc1c(C)nc2ncnn2c1Nc1ccc(C)cc1	9	1	2	0	55*	-2	-1%
COc1ccc(C(=O)c2nccc3cc(OC)c(OC)cc23)cc1OC	2	.	-3	3	90*	0	-1%
COC(=O)c1ccc2c(=O)n(Cc3ccco3)c(SCC(=O)Nc3ccccc3Cl)nc2c1	4	.	1	-5	1	2	.
CCCC1=NN2C(=N)/C(=C\c3ccc(SCc4ccco4)o3)C(=O)N=C2S1	1	.	7	1	.	-8	.

Compound activity (PubChem)
